The record followed here is PubChem BioAssay.

Structures are written as SMILES. Active and inactive are the calls of the source. Unless noted, no rule for the calls is given here.

A short description of assay [1]: resazurin metabolic signal in HepG2 cells – cell-based, resazurin fluorescence, 24 h, PK04 Diversity Set, profiling panel (AID 1172). Also: test concentration not given here. The conditions noted are these: HepG2 viability, higher = more signal.
Assay [2] in a line: budding yeast growth changes without added modifier – OD600, strain BY4716, 24 h, basal condition, primary screen (AID 1173). Particulars: S. cerevisiae BY4716 growth, OD600, 24 h; higher = more signal, called active from +8 up or from −8 down.
A short description of assay [3]: viability profiling in MM1S myeloma cells – cell-based, resazurin fluorescence, basal, 24 h, PK04 Diversity Set, profiling panel (AID 1174).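 Also: MM1S multiple myeloma cell line; test concentration not given here.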 The conditions noted are these: higher = more signal, called active from +8 up or from −8 down.
In assay [4] the target is Dihydroorotate dehydrogenase (quinone), mitochondrial (Plasmodium falciparum (isolate 3D7)) (UniProt Q08210). In words: inhibition of P. falciparum DHODH – biochemical, C-terminal His tag, absorbance 600 nm, primary screen (AID 1175).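 Also: recombinant parasite enzyme with a five histidine tag at its C terminus; test concentration not given here.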 Particulars: PfDHODH enzyme, DCIP absorbance 600 nm; higher = more signal, called active from +8 up or from −8 down.
A short description of assay [5]: inhibition of PAO1 biofilm formation – strain PAO1, LB-PBS medium, absorbance 600 nm, primary screen (AID 1176). Also: test concentration not given here. Particulars: P. aeruginosa PAO1 growth/biofilm, A600, 12 h; higher = more signal.
Assay [6] is described as follows: growth modulation of vineyard yeast isolate – strain RM11-1a, OD600, basal, 24 h, primary screen (AID 1177).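 Also: cultures grown under basal conditions with no added stressor; test concentration not given here.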 The conditions noted are these: S. cerevisiae RM11-1a growth, OD600, 24 h; higher = more signal, called active from +8 up or from −8 down.
The nature of assay [7]: growth of efflux-deficient E. coli DRC39 – strain DRC39, OD650, 24 h, E. coli filamentation inducers, primary screen (AID 1178).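 Also: growth measured as culture turbidity by optical density at 650 nm; test concentration not given here.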 The conditions noted are these: E. coli DRC39 acrAB, higher = more signal, called active from +8 up or from −8 down.
Assay [8] can be described thus: growth of efflux-deficient E. coli DRC39 – strain DRC39, OD650, 48 h, E. coli filamentation inducers, primary screen (AID 1179).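 Also: screen aims at cell division blockers that make cells filament.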 Particulars: E. coli DRC39 delta-acrAB growth, higher = more signal, called active from +8 up or from −8 down.
Assay [9] can be described thus: viability profiling in RPMI8226 myeloma cells – cell-based, resazurin fluorescence, basal, 24 h, PK04 Diversity Set, profiling panel (AID 1180).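 Also: RPMI8826 multiple myeloma cell line at 5000 cells per well; test concentration not given here.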 Particulars: higher = more signal.
The target in assay [10] is E3 ubiquitin-protein ligase XIAP (Homo sapiens) (UniProt P98170). The experiment in a line: small molecules binding XIAP protein – biophysical, small-molecule microarray, fluorescence 635 nm, primary screen (AID 1181).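 Also: score merges 667 nm emission and signal to noise over triplicate slides.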 Particulars: higher = more signal.
E3 ubiquitin-protein ligase XIAP (Homo sapiens), sequence (P98170 whole entry, looked up): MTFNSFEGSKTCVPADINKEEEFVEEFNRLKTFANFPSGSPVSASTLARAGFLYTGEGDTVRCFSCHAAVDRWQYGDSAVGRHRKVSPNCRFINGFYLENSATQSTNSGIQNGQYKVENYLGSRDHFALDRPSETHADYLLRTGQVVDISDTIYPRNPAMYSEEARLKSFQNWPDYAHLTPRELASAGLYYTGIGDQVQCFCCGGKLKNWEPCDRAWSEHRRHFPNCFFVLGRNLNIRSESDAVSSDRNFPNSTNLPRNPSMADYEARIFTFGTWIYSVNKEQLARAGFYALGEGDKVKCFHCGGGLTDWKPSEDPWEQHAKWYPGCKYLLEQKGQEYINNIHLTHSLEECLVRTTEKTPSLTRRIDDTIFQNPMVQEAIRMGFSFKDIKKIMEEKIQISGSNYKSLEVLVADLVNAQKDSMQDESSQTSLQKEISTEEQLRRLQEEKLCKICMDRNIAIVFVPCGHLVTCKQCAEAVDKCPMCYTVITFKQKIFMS

Dihydroorotate dehydrogenase (quinone), mitochondrial (Plasmodium falciparum (isolate 3D7)), sequence (Q08210 whole entry, looked up): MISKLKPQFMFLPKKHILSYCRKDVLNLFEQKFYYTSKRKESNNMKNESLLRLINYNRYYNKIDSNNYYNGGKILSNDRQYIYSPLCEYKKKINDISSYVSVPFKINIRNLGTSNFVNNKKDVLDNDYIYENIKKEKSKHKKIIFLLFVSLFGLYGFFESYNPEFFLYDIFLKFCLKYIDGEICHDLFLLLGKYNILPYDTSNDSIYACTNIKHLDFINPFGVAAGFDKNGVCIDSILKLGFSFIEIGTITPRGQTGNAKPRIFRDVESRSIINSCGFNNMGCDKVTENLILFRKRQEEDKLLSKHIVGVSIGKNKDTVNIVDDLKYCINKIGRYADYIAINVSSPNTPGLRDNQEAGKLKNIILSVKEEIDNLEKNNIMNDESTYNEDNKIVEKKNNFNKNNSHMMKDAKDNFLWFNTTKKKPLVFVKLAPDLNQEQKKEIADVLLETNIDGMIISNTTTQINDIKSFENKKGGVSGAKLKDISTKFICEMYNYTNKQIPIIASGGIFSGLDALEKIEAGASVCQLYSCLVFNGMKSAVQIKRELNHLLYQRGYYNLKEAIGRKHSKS

For the molecule `COCCOC(=O)N1C(=O)[C@@]2(c3cc(C#CCNC(N)=O)ccc31)[C@H](C(=O)N1CCCCCCC1)[C@H]1C(=O)O[C@H](c3ccccc3)[C@H](c3ccccc3)N1[C@@H]2c1ccc(OCCO)cc1`, the z-score in assay [1] is -0.178; in assay [2] it was 0.971 (inactive); in assay [3] it was -0.237 (inactive); in assay [5], 2.73 (inactive); in assay [6], 1.59 (inactive); in assay [7], -0.0272 (inactive). In addition, the figures for the z-score in assay [8] and in [9] were 0.531 (inactive) and 0.176, respectively. The composite z-score was -0.0134 (inactive) in assay [4] and 0.0471 in [10].
Consider `COc1cccc(C)c1NC(=O)O[C@H]1[C@H](OC(=O)Nc2ccccc2)[C@H](OC(=O)Nc2ccccc2)[C@@H](OC)O[C@@H]1CO`, for which the z-score was -1.22 in assay [1]; 0.803 (inactive) in [2]; -2.2 (inactive) in [3]; 0.565 (inactive) in assay [5]; 0.673 (inactive) in assay [6]; 0.462 (inactive) in assay [7]. Moreover, the results for the z-score in assay [8] and in [9] were -0.358 (inactive) and -1.65, respectively. Moreover, the results for the composite z-score in assay [4] and in [10] were 0.111 (inactive) and 0.0744, respectively.
Consider `CC(C)C(CO)N1C(=O)[C@@H]2[C@H]3C(=O)OCC=C[C@H]3OC23C=CCN(Cn2nnc4ccccc42)C(=O)[C@@H]13` (stereo not given in full), for which the z-score was 0.288 in [1]; 0.959 (inactive) in assay [2]; -0.281 (inactive) in [3]; 0.894 (inactive) in [5]; 0.68 (inactive) in assay [6]; -0.497 (inactive) in assay [7]. For the same molecule, the figures for the z-score in assay [8] and in assay [9] were -0.708 (inactive) and -0.0558, respectively. Moreover, the composite z-score in [4] is 0.237 (inactive); in [10], 0.175.
Regarding `O=C(O)[C@]1(CCS(=O)(=O)c2ccccc2)N=C(c2ccc(OCCCO)cc2)O[C@@H]1c1ccccc1`, the z-score in [1] was 0.93; in assay [2], -0.334 (inactive); in [3], 0.716 (inactive); in assay [5] it was -1.3 (inactive); in [6] it was -0.707 (inactive); in [7], 1.92 (inactive). In addition, the z-score in assay [8] was 0.815 (inactive); in assay [9], 0.314. Moreover, the composite z-score in assay [4] is -0.295 (inactive); in assay [10] it was -0.0988.
For `O=c1c2ccc(Br)cc2nc(-c2ccccc2)n1Cc1cccc(O)c1`, the z-score in assay [1] was -0.187; in assay [2] it was -2.04 (inactive); in [3], -1.1 (inactive); in assay [5] it was 0.186 (inactive); in assay [6], 0.159 (inactive); in assay [7], 0.362 (inactive). Further, the z-score was 0.39 (inactive) in [8] and -0.0974 in [9]. Besides, the values for the composite z-score in assay [4] and in assay [10] were 0.515 (inactive) and -0.151, respectively.
Take `Cc1ccc(S[C@]2(C(=O)O)CC(=O)N(C3CCCCC3)[C@@H]2c2ccc(CO)cc2)cc1`: the z-score in assay [1] is -0.628; in assay [2], -1.74 (inactive); in assay [3], 0.0977 (inactive); in assay [5], 0.512 (inactive); in [6] it was -0.332 (inactive); in [7], 0.643 (inactive). Further, the z-score is 1.48 (inactive) in assay [8] and 0.273 in assay [9]. Also, the composite z-score in [4] is 0.234 (inactive); in [10] it was -0.0031.
Turning to `Cc1ccc(S[C@]2(C(=O)NCc3ccccc3)CC(=O)N(C3Cc4ccccc4C3)[C@@H]2c2ccc(CO)cc2I)cc1`, the z-score in assay [1] was -0.0974; in assay [2], -2.95 (inactive); in [3], -2.61 (inactive); in [5], 0.761 (inactive); in assay [6], -2.63 (inactive); in [7], 0.964 (inactive). The z-score is 1.52 (inactive) in [8] and -1.89 in [9]. Further, the composite z-score in assay [4] was -1.29 (inactive); in assay [10] it was -0.315.
Take `COC(=O)[C@@]1(Cc2ccc(F)cc2)[C@H]2c3cc(C(=O)N4CCCC4)n(Cc4ccccc4)c3C[C@H]2CN1C(=O)c1ccccc1`: the z-score in assay [1] is 0.155; in assay [2] it was 1.38 (inactive); in [3] it was -0.874 (inactive); in assay [5], -0.526 (inactive); in assay [6], 0.669 (inactive); in assay [7] it was 0.392 (inactive). Moreover, the figures for the z-score in assay [8] and in assay [9] were -0.406 (inactive) and -0.922, respectively. Further, the composite z-score in [4] was 0.335 (inactive); in [10], -0.146.
For `COc1cc(NN2C(C(O)c3ccc(I)cc3)C=CC3C(=O)N(C)C(=O)C32)cc(OC)c1OC` (stereo not given), the z-score in assay [1] is -1.7; in assay [2], 0.643 (inactive); in [3], -0.297 (inactive); in assay [5], 1.08 (inactive); in assay [6], -0.377 (inactive); in assay [7], 0.168 (inactive). Moreover, the figures for the z-score in [8] and in assay [9] were -0.413 (inactive) and -0.786, respectively. Further, the composite z-score is -0.698 (inactive) in [4] and 0.346 in assay [10].
Regarding `C[C@@]1([C@@H](NC(=O)c2cccs2)c2ccc(-c3ccccc3)cc2)C[C@H]1C1CCCCC1`, the z-score in [1] was 0.133; in assay [2] it was 0.774 (inactive); in assay [3], -0.0911 (inactive); in [5] it was 2.3 (inactive); in [6] it was 0.548 (inactive); in assay [7] it was 0.0767 (inactive). In addition, the z-score is -0.483 (inactive) in assay [8] and 0.689 in [9]. The figures for the composite z-score in assay [4] and in assay [10] were -3.3 (inactive) and 0.246, respectively.
Turning to `COc1ccc(C(=O)Nc2ccc(CN3C(=O)[C@]4(O[C@H](CCn5cc([C@H](O)c6ccccc6)nn5)[C@@H]([Si](C)(C)c5ccc(OC)cc5)[C@@H]4C)c4ccccc43)cc2)cc1`, the z-score in assay [1] is -1.34; in assay [2], -0.884 (inactive); in assay [3], -3.17 (inactive); in [5] it was 1.55 (inactive); in assay [6] it was 1.63 (inactive); in [7], 0.938 (inactive). The z-score is 0.63 (inactive) in assay [8] and -3.24 in [9]. The composite z-score in assay [4] is -0.0934 (inactive); in assay [10] it was 0.0623.
In the case of `COCCCNC(=O)[C@@H]1c2ccccc2C(=O)N(Cc2cc(F)cc(C(F)(F)F)c2)[C@H]1c1ccc(CO)cc1`, the z-score is -0.434 in [1]; -0.336 (inactive) in assay [2]; -0.522 (inactive) in [3]; 0.36 (inactive) in [5]; -0.955 (inactive) in [6]; -0.109 (inactive) in [7]. In addition, the figures for the z-score in assay [8] and in assay [9] were -0.0475 (inactive) and -0.197, respectively. Further, the composite z-score is -1.13 (inactive) in assay [4] and -0.309 in [10].
As to `C=C(/C(=C/C[C@@H](OC(=O)c1ccncc1)c1cccc(OCCO)c1)c1cc(C(=O)OC)ccc1OC)C(C)C`, the z-score in assay [1] is 0.677; in assay [2], -0.243 (inactive); in assay [3], -0.261 (inactive); in assay [5], 1.16 (inactive); in assay [6] it was 0.0342 (inactive); in assay [7], 2.07 (inactive). Besides, the values for the z-score in [8] and in [9] were 1.42 (inactive) and 0.301, respectively. In addition, the composite z-score is -2.04 (inactive) in [4] and -0.107 in assay [10].
